Results on 9 compounds are retold here after PubChem BioAssay (NCI).

Compounds without any hit were thinned out: in the full panel of roughly 83,000, 20% have a hit.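 Note: values are percent growth. 100 is the growth of untreated cells, values between 100 and 0 indicate rising inhibition; between -100 and 0 indicates cell death.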 Values without a mark were called inactive. Calls of active or inactive are those of the source. How the source made its calls: active means growth percent below 10; inactive means the rest.

Common to all, as to experiment: NCI-60 one-dose screen, 48 h (100 = growth as untreated, 0 = no growth, -100 = all killed)
Holding throughout (conditions): 10 µM

Assay [1] has as its system HT29 colon.
Assay [2] has as its system SNB-75 CNS.
Assay [3] relates to SNB-19 CNS.
The test system of assay [4] is U251 CNS.
Assay [5] has as its system PC-3 prostate.
The subject of assay [6] is SK-MEL-5 melanoma.
Assay [7] relates to UACC-62 melanoma.
Assay [8] concerns LOX IMVI melanoma.
Assay [9] has as its system SK-MEL-28 melanoma.
For assay [10], the system named is SK-MEL-2 melanoma.
Assay [11] relates to SN12C renal.
The subject of assay [12] is UO-31 renal.
Assay [13] has as its system TK-10 renal.
Assay [14] relates to ACHN renal.
The subject of assay [15] is CAKI-1 renal.
For assay [16], the system named is A498 renal.
The test system of assay [17] is CCRF-CEM leukemia.
The test system of assay [18] is SR leukemia.
Assay [19] concerns MOLT-4 leukemia.

As for `COc1ccc(Nc2nc3ccc(NC(=O)NC4CCCCC4)cc3[nH]c2=O)cc1`, the growth in assay [1] is 106%; in [2] it was 82.6%; in assay [3], 100%; in [4], 86.2%; in [5] it was 94.7%; in assay [6], 90.9%. Also, the growth is 94.6% in [7]; 96.2% in [8]; 93.1% in [9]; 111% in [10]; 91.6% in assay [11]; 94.5% in assay [12]. Further, the growth in [13] is 117%; in assay [14], 94.8%; in assay [15] it was 87.7%; in assay [16] it was 109%; in assay [17], 91.6%; in assay [18], 103%.
Turning to `c1ccc(CSc2nnc3c4c5c(sc4nc(-c4cccnc4)n23)CCCCCC5)cc1`, the growth in assay [1] was 22.4%; in [2] it was 74.1%; in [3] it was 46.5%; in assay [4] it was 16.8%; in assay [5] it was 9.01% (active); in assay [6], -46% (active). Further, the growth was 34.9% in [7]; 60.1% in [8]; 49.2% in assay [9]; 16.5% in assay [10]; 56.5% in assay [11]; 94.8% in assay [12]. For the same compound, the growth is 72.2% in [13]; 73.7% in assay [14]; 71.6% in assay [15]; 58.5% in assay [16]; 25.2% in assay [17]; 46.5% in assay [18].
On to `O=C1Nc2ccc(Cl)cc2/C1=C\c1c(-c2ccc(Cl)cc2)nc2sc(C3CC3)nn12`, for which the growth is 61.8% in assay [1]; 11.3% in assay [2]; 74.3% in assay [3]; 52.6% in assay [4]; 75.6% in assay [5]; 72% in [6]. For the same compound, the growth in assay [7] is 38.4%; in assay [8], 26%; in [9] it was 46%; in assay [10], 103%; in assay [11], 75.7%; in assay [12] it was 63.7%. Further, the growth in assay [13] was 52.9%; in assay [14], 44.4%; in assay [15], 45.7%; in [16], 14.9%; in assay [17], 93.6%; in assay [18] it was 44.2%.
Regarding `Cn1c([N+](=O)[O-])cnc1/C=C1\Oc2ccccc2C1=O`, the growth in [1] is -23.7% (active); in [2], 43.8%; in assay [3], -17.3% (active); in assay [4] it was -12.6% (active); in assay [5] it was -21.4% (active); in [6] it was -94.1% (active). Besides, the growth in [7] was -90% (active); in [8] it was -50.2% (active); in [9], -25.9% (active); in assay [10] it was -53.3% (active); in assay [11], -18.2% (active); in [12], -39.3% (active). In addition, the growth in [13] was -28.8% (active); in assay [14], 3.1% (active); in assay [15], -23% (active); in assay [16], -3.16% (active); in assay [17] it was 2.77% (active); in assay [18], 9.62% (active).
Consider `N=C(N)c1ccc(-c2ccc(-c3ccccc3)o2)nc1`, for which the growth in assay [1] is 19.3%; in assay [2], 38.5%; in assay [3], 82.7%; in [4] it was 83.6%; in assay [5], 71.7%; in [6], 86.1%. Moreover, the growth in [7] was 103%; in [8], 83.4%; in assay [9] it was 96.2%; in [10], 109%; in assay [11] it was 86.6%; in assay [12], 65.7%. The growth in assay [13] was 111%; in assay [14] it was 92.4%; in assay [15], 83.8%; in assay [16], 45.7%; in assay [17] it was 82.5%; in [19] it was 60%. Moreover, the growth in assay [18] was 55.6%.
For `COc1cc(/C=C\c2cc(OC)c(OC)c(OC)c2)cc(NS(=O)(=O)c2ccc(Cl)cc2)c1OC`, the growth in [1] is 5.17% (active); in assay [2], 49.1%; in assay [3], 58.4%; in assay [4], 20.5%; in assay [5], 13.7%; in assay [6], 24.3%. In addition, the growth in [7] is 39.3%; in assay [8], 35.8%; in assay [9], 70.8%; in [10], 17.8%; in assay [11], 27.2%; in [12], 35.9%. Moreover, the growth is 55.2% in assay [13]; 39% in [14]; 37.1% in assay [15]; -5.88% (active) in assay [16]; 14.6% in [17]; 14.4% in [18].
For `Cn1c([N+](=O)[O-])cnc1/C=C1\Oc2cc(Cl)ccc2C1=O`, the growth in assay [1] is -25.4% (active); in [2] it was 65.6%; in assay [3] it was 15.6%; in [4] it was -9% (active); in [5], -12.5% (active); in [6] it was -77.4% (active). Further, the growth is 7.22% (active) in [7]; -60.3% (active) in [8]; -9.7% (active) in assay [9]; -55.2% (active) in [10]; -15.1% (active) in assay [11]; -35.2% (active) in assay [12]. Also, the growth is -24.4% (active) in [13]; 6.42% (active) in assay [14]; -21.1% (active) in assay [15]; 57.4% in assay [16]; -0.667% (active) in assay [17]; 8.29% (active) in assay [18].
On to `N#Cc1cccc(OCc2nc(N)nc(N)c2-c2ccc(Cl)c(Cl)c2)c1`, for which the growth in [1] was 9.63% (active); in [2] it was 51.7%; in assay [3], 47.1%; in [4], 22%; in assay [5], 27.5%; in assay [6], 22.4%. Also, the growth is 22.7% in assay [7]; 15.5% in [8]; 53.4% in assay [9]; 42.8% in assay [10]; 33.3% in assay [11]; 33.6% in [12]. For the same compound, the growth in [13] is 46.1%; in [14], 17.7%; in [15], 10.5%; in [16], 53.5%; in assay [19], 32.7%; in [18], 18.1%.
`CCC(=O)N1C/C(=C/c2ccc(OC)cc2)C(=O)/C(=C/c2ccc(OC)cc2)C1`: the growth in assay [1] was -35.5% (active); in [2] it was 52.9%; in assay [3], 68.2%; in assay [4], 4.41% (active); in [5], 16.2%; in assay [6], 15.7%. The growth in [7] was 27.3%; in assay [8] it was -58.7% (active); in assay [9] it was 19.2%; in [10], 82.3%; in assay [11], 27.4%; in assay [12] it was -7.25% (active). The growth was 70.3% in assay [13]; 28.4% in assay [14]; 13.1% in [15]; 83.5% in assay [16]; -5.27% (active) in assay [17]; 11% in assay [19]. Also, the growth in assay [18] is -11% (active).
